# Source: PubChem BioAssay (several laboratories)
# E-sel TNF inh: blocks E-selectin expression induced by TNF alpha. HUVEC TNFa-induced E-selectin immunofluorescence, high content. inhibition, % at 2 µM. 120,000 tested, 0.71% active;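 active = inhibition above the batch mean plus 3 SD, and confirmed as a hit on visual image review, cut at about 43% in these data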
# cytoskel mod: modifiers of cytoskeleton assembly; inhibition, % at 2 µM; 91,000 tested, 0.18% active; HUVEC TNFa F-actin phalloidin imaging, high content;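 active = inhibition above the batch mean plus 3 SD and confirmed as a hit by visual image inspection, cut at about 30% in these data, passing the limit was not always enough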
# CYP2C9 inh: inhibitors of human CYP2C9. 96,000 tested, 20% active. AID 777. inhibition, % at 5 µM. P11712. CYP2C9 Supersomes, luciferin-H conversion, luminescence;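 active = blocking of liver enzyme CYP2C9 beyond about 50% at 5 µM, limit read from the data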
# CYP2C19 act: cytochrome P450 2C19 (human) activation | P33261 | recombinant CYP2C19, luciferin-H EGE luminescence; stronger effect = higher value; 0 = fully inhibited enzyme, 1 = untreated enzyme | activation factor at 5 µM | 96,000 tested, under 10 active;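 active = activation factor of at least 2 at 5 µM in the primary screen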
# Target sequence (P33261 whole entry, looked up): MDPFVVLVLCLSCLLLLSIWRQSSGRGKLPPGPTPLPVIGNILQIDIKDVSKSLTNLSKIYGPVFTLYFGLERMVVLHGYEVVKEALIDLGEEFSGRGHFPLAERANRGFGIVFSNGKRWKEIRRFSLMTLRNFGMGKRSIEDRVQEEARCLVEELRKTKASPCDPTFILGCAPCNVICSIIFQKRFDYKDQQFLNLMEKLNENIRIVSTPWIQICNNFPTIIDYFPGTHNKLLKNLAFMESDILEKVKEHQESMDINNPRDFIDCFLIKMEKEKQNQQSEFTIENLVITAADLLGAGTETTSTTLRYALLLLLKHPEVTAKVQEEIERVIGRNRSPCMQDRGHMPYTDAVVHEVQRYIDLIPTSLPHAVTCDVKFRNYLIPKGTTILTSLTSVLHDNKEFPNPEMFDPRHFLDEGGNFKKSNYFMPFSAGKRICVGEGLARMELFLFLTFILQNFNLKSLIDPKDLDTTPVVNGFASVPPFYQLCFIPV
# CYP2C19 inh: human CYP2C19 inhibition. P33261. CYP2C19 Supersomes, luciferin-H EGE luminescence, 30 min. inhibition, % at 5 µM. 96,000 tested, 21% active. AID 778;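 active = CYP2C19 inhibition above a set limit at 5 µM in the primary screen, cut at about 50% in these data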
# CYP2C9 act: activators of human CYP2C9 | activation factor at 5 µM | AID 1024 | P11712 | recombinant CYP2C9, luciferin-H conversion, luminescence; stronger effect = higher value; factor 1 = untreated enzyme, 0 = blocked | 96,000 tested, 1.4% active;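 active = activation factor of 2 or more for CYP2C9 at a 5 µM dose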
# Numbers stand for hits; 0 = inactive; - = no result given. Shown are actives, neighbours in structure and some others; about 22% of the full set was active somewhere.
SMILES,E-sel TNF inh,cytoskel mod,CYP2C9 inh,CYP2C19 act,CYP2C19 inh,CYP2C9 act
CCNc1nc(NCC)nc(OCCOC(=O)c2ccccc2)n1,0,-,0,0,51,0
COC(=O)c1ccccc1NC(=O)c1cc2ncc(Br)cn2n1,0,0,0,0,0,0
CC(C)(C)n1nnnc1C(c1cccnc1)N(Cc1ccccc1)Cc1cccs1 (stereo not drawn),0,0,60.7,0,0,0
COCCCNC(=S)N1CCN(c2ccc([N+](=O)[O-])cc2)CC1,65,-,-,-,-,-
CCC(OC(=O)c1cccs1)C(=O)NCc1ccc2c(c1)OCO2 (stereo not drawn),0,0,79.2,0,69.4,0
COc1ccc(C)cc1S(=O)(=O)N(C)CC(=O)NC1CCCC1,0,-,-,-,-,-
COc1cccc(C2(O)CCN(C(=O)C3CC3)CC2)c1,0,0,0,0,0,0
COc1c(Cl)cc(Cl)cc1C(=O)Nc1ccc(C(=O)O)cc1,0,-,-,-,-,-
CCOC(=O)c1cnc(SC)nc1Sc1ccccc1,0,0,60.3,0,0,0
O=S(=O)(c1ccc(Cl)s1)N1CCN(C/C=C/c2ccccc2)CC1,-,0,80,0,78,0
CCOc1ccccc1NC(=O)CSc1nnc(Cn2c(=O)sc3ccccc32)n1C,0,-,-,-,-,-
C=CCn1c(C)cc(C(=O)CSc2nnc(NCc3ccccc3)s2)c1C,0,0,-,-,-,-
NC1=NC2(CCCCCC2)n2c(nc3ccccc32)N1,0,0,0,0,0,0
CCOc1ccc(C(C)=O)cc1Cn1nc(C(=O)O)c2ccccc2c1=O,0,0,0,0,0,0
CCOC(=O)N1CCN(C(=O)CCn2c(=S)[nH]c3cc(OCC)c(OCC)cc3c2=O)CC1,0,0,0,0,0,0
CCOC(=O)C1=C(C)NC2=C(C(=O)CC(C)(C)C2)C1c1cccc(C)n1 (stereo not drawn),-,0,0,0,55,0
c1ccc(COc2ccc(-c3csnn3)cc2)cc1,0,0,0,0,68,0
CCn1c2ccccc2c2cc(C3C(C#N)=C(C)NC(C)=C3C#N)ccc21,-,0,95,0,100,0
CC(=O)c1c(C(C)=O)c(C)n(CCCCn2c(C)c(C(C)=O)c(C(C)=O)c2C)c1C,0,0,-,-,-,-
CCCOc1ccc(C(=O)NC(=S)Nc2nc3ccccc3s2)cc1,0,0,0,0,0,0
CCC(=O)N1CCN(c2ccccc2NC(=O)Cc2ccc(Cl)cc2)CC1,0,0,0,0,0,0
Cc1ccc(C(=O)NCc2ccc(Cl)cc2)o1,0,0,0,0,53,0
O=C(O)CCC(=O)Nc1ccc(Br)cn1,0,0,0,0,50,0
COc1ccccc1NC(=O)c1ccc2nc(-c3ccccc3)c(-c3ccccc3)nc2c1,0,0,0,0,0,0
O=C(CCc1ccc(CCC(=O)c2cccs2)s1)c1cccs1,0,-,93,0,89,0
SMILES,E-sel TNF inh,cytoskel mod,CYP2C9 inh,CYP2C19 act,CYP2C19 inh,CYP2C9 act
Cc1cccc(NC(=O)CC2S/C(=N/c3nccs3)N(C)C2=O)c1 (stereo not drawn),0,0,80,0,54,0
CN1C(=O)C(=O)N(CC(=O)N2CCc3ccccc32)C1=O,0,0,0,0,0,0
Cc1ccnc(NC(=O)CCC2COc3ccccc3O2)c1 (stereo not drawn),0,0,55,0,82,0
CCOC(=O)N1CCN(C(=O)c2ccc(N(C)S(C)(=O)=O)cc2)CC1,0,0,0,0,0,0
CCOC(=O)C1CCN(C(=O)Nc2ccc3nc(-c4ccco4)c(-c4ccco4)nc3c2)CC1,0,0,75,0,71,0
O=C(COc1ccc(S(=O)(=O)N2CCCCC2)cc1)NC1CCCCC1,0,0,72.1,0,0,0
CCOc1ccc(N2C(=O)CC(NCCc3ccncc3)C2=O)cc1 (stereo not drawn),0,0,0,0,52.0,0
Cc1ccc(Cn2nnc3c(=O)[nH]c(C4CCCN(C(=O)Nc5ccc(F)cc5F)C4)nc32)cc1 (stereo not drawn),0,0,54,0,0,0
COc1ccc(CCNS(=O)(=O)c2ccc(S(=O)(=O)N3CCCC3)cc2)cc1OC,0,0,57,0,0,0
N#C/C(=C\c1cccs1)C(=O)Nc1nccs1,0,-,-,-,-,-
O=C(Nc1ncccc1O)c1cccc(S(=O)(=O)N2CCc3ccccc32)c1,0,0,75,0,72,0
CC1=C(C#N)C(c2cn(-c3ccccc3)nc2-c2cccs2)C(C#N)=C(C)N1,0,0,75,0,74,0
CC1C(=O)Nc2ccccc2N1C(=O)C1CC1 (stereo not drawn),0,0,0,0,0,0
CCCSc1nc(N)nc(-c2cccs2)c1C#N,0,0,73,0,0,0
O=C(Nc1ncc2c(n1)-c1ccccc1OC2)c1ccc(Cl)cc1Cl,0,0,0,0,0,0
O=C(ONC1=NCCCCC1)c1ccc(Cl)cc1,0,0,0,0,0,0
CCOc1ccc(S(=O)(=O)N2CCC(C(N)=O)CC2)c2ccccc12,0,0,58.6,0,0,0
CN(C)/C=C(\C#N)C(=O)c1cccc(Oc2ccc(Br)cc2)c1,0,0,0,0,92,0
COC(=O)c1sc(NC(=O)COc2ccc(C)cc2)nc1C,0,0,60,0,0,0
CCCCn1c(SCC(=O)Nc2cc(C)[nH]n2)nc2ccsc2c1=O,-,0,72,0,0,0
O=C(NCCN1CCOCC1)c1ccc2c(c1)N(Cc1ccccc1)C(=O)CS2,0,0,0,0,0,0
COc1cccc2cc(C(=O)N3CCN(C45CC6CC(CC(C6)C4)C5)CC3)c(=O)oc12,0,0,56,0,0,0
Cc1cccc(OCc2nnc(SCC(=O)c3cccs3)n2C)c1C,-,0,53,0,78,0
Cc1nc(NNC(=O)c2ccc(Cl)cc2Cl)cc(-c2ccccc2)n1,0,-,51,0,0,0
CC(C)CCn1c(Sc2nc3ccccc3o2)nc2c1c(=O)[nH]c(=O)n2C,0,-,-,-,-,-
SMILES,E-sel TNF inh,cytoskel mod,CYP2C9 inh,CYP2C19 act,CYP2C19 inh,CYP2C9 act
COc1ccc(/C=N/NC(=O)c2cc(-c3ccccc3OC(C)C)nc3ccccc23)cc1CN1CCOCC1,0,-,-,-,-,-
COc1ccc(/C=N/Nc2nc(N3CCCC3)nc(N3CCCC3)n2)cc1O,0,0,0,0,0,0
CC(C)CCNC(=O)C(c1ccco1)N(Cc1ccc(F)cc1)C(=O)c1snc(C(N)=O)c1N (stereo not drawn),0,0,0,0,67,0
Cc1nc(CCNC(=O)Cc2ccc(F)cc2)cs1,0,0,0,0,0,0
COc1ccccc1N1CCN(C(CNS(=O)(=O)c2cc(F)ccc2F)c2cccnc2)CC1 (stereo not drawn),0,-,-,-,-,-
Cc1c(C(=O)N2CCCCCC2)nnn1-c1nonc1N,0,0,0,0,0,0
O=C(OCC(=O)N1CCN(C(=O)c2ccco2)CC1)c1cc(-c2ccccc2)nc2ccccc12,-,0,76,0,0,0
CCNC(=O)NCCc1c[nH]c2ccc(Cl)cc12,0,-,0,0,78.1,0
Cc1cc(C)c(C#N)c(SCC(=O)NC(C)(C)C)n1,0,0,0,0,0,0
O=C(Cc1ccccc1)Nc1nc(-c2cccc([N+](=O)[O-])c2)cs1,0,-,-,-,-,-
Cc1ccc(C(=O)NCCc2csc(C)n2)cc1,-,0,53.2,0,0,0
